# In the supplement of paper PMC10338343:
# ± gives the standard deviation.
# Test system: MILI (PIWIL2) piRISC loaded with L1MC piRNA (26 nt)
# Assay: pre-steady-state target cleavage rate (min^-1); guide: L1MC piRNA 5'p-UAACUAAAUACUAUGCAAGCUGUAGG; MIWI and MILI are mouse PIWI proteins and EfPiwi is from a freshwater sponge; tags in brackets are library labels; higher = faster piRNA-guided slicing of the target
# Conditions: auxiliary factor: none (no GTSF1)
# Outline: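 With or without 500 nM GTSF1 partner protein, 1 nM active affinity-purified piRISC carrying one synthetic guide was mixed with 0.1 nM transcribed, DNA-blocked target RNA library in HEPES–potassium acetate buffer at 33 °C for 0–8 or 0–960 min. Uncleaved targets were sequenced and normalised to depth and to weakly complementary targets, three trials were pooled, and k3 was capped at 0.0001 min^-1. The pre-steady-state cleavage rate came from a burst-and-steady-state fit.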
row,Sequence,pre-steady-state target cleavage rate
1,UCCUGGAUGAGCUUGCAUAGUAUUAAGUUA,0.00479 ± 0.0019
2,UCCUGGAUGAGCUUGCAUAGUUUUUAGUUA,0.00471 ± 0.0024
3,UCCUGCUACAGUCUUGCAUAGUAUUUAGUUA,0.00875 ± 0.0023
4,UCCUGGUACAGGCUUGCAUAGUAUUUAGUUA,0.0131 ± 0.0043
5,UCCUCCUACUGCUUGGAUAGUAUUUAGUUA,0.011 ± 0.0023
6,UCCUGGAUCAGUCUUGCAUAGUAUUUAGUUA,0.0108 ± 0.0023
7,UCCUGGAACACGAUGCAUAGUAUUUAGUUA,0.00495 ± 0.0023
8,UCCUGGAUCAGCAUGCAUAGUAUUUAGUAA,0.00355 ± 0.0026
9,UCCUGGAACAGCUACCAUAGUAUUUAGUUA,0.00403 ± 0.0022
10,UCCUCCUACAGCUUGGAUAGUUUUUAGUUA,0.00384 ± 0.0019
11,UCCUCCUACAGGUUGCAUUGUAUUUAGUUA,0.00725 ± 0.0019
12,UCCUGGAACAGCUUGCAUGGUAUUUAGUUA,0.00826 ± 0.0025
13,UCCUGGUACAGCUUGCAUAAUAUUUAGUUA,0.0064 ± 0.0032
14,UCCUGGAUGUGCUUGCAUAGUGUUUAGUUA,0.00396 ± 0.0032
15,UCCUGGAACUGCUUGCAUAGUAUUUAGUAA,0.00419 ± 0.0025
16,UCCUACUACAGCUUGCAUAGUAUUUAGUUA,0.00883 ± 0.0027
17,UCCUGCUACACCUUGCAUAGUAUUUAGUUA,0.0087 ± 0.0022
18,UCCUGGAUCAGCUUGCAUCGUAUUUAGUUA,0.00789 ± 0.0027
19,UCCUGCUACAGCUGCAUAGUAUUUAGUUA,0.00665 ± 0.0026
20,UCCUGGUACAGCUUGCAUAGUAUUUUGUUA,0.00398 ± 0.0037

row,Sequence,pre-steady-state target cleavage rate
1,UCCUGCUUCAGCUUGCAUAGUAUUAAGUUA,0.00279 ± 0.0026
2,UCCUCCUAGAGCUUGCAUUGUAUUUAGUUA,0.00709 ± 0.0021
3,UCCUCCUACAGCUUGCAUGGUAUUUAGUUA,0.00982 ± 0.003
4,UCCUCCUACAGCUUGCAAGUAUUUAGUUA,0.00449 ± 0.0021
5,UCCUGCUACAGCUUGCAUAGUAUUUAGUCUA,0.00343 ± 0.0029
6,UCCUGCUACAGCAUGCAUAGUAUUUAGUUA,0.00853 ± 0.003
7,UCCUGGAUCAGCUAGCAUAGUAUUAAGUUA,0.00556 ± 0.0019
8,UCCUGGAACAGCAUGCAUAGUUUUUAGUUA,0.00553 ± 0.0023
9,UCCUCCAUCAGCUUGCAUAGUAUUUAGUAA,0.00315 ± 0.0022
10,UCCUGGAUCAGCUUGCAUAGUAUUUCGUUA,0.00354 ± 0.0024
11,UCCUGGUUCAGCUUGCAUAGUUUUUAGUUA,0.0081 ± 0.0027
12,UCCUGCUACGCUUGCAUAGUAUUUAGUUA,0.0067 ± 0.0024
13,UCCUGGAUGACCUUGCAUAGUAUUUAGUUA,0.0057 ± 0.0024
14,UCCUGGUUCAGCAUGCAUAGUAUUUAGUUA,0.0092 ± 0.0032
15,UCCUCCUAGAGCUUGGAUAGUAUUUAGUUA,0.00594 ± 0.0019
16,UCCUGCUUCAGCUUGGAUAGUAUUUAGUUA,0.0068 ± 0.002
17,UCCUGGAACAGGUUGCAUAGUAUUUAGUAA,0.00824 ± 0.0023
18,UCCUCCUACACCUUGGAUAGUAUUUAGUUA,0.00508 ± 0.0023
19,UCCUGCUACAGCUUUGCAUAGUAUUUAGUUA,0.00559 ± 0.0027
20,UCCUGGAACACGUUGCAUAGUAUUUAGUUA,0.01 ± 0.0027
